# Test results: the supplement of paper PMC10037445
# Values joined by “and” are separate entries in the source; they are usually repeats but may differ in a detail not shown here. Equal entries are not always repeated. Whole data set: some 2,900 compounds, median “NF-kB SEAP reporter activity, fold change vs agonist alone” near 0.99, cut for the highest 2% near 2.6. The entries come from a sample that favours the highest values as a whole.
# Columns and labels:
# RAW-Dual [1] = experiment: NF-kB SEAP reporter activity, fold change vs agonist alone; cytotoxicity flag (confluency mask): not cytotoxic; higher = enhanced NF-kB activity
# Summary of the method: (§1)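 Reporter activity is given as fold change relative to agonist-alone wells. To measure it, 50 nL of library stock was pin-tooled onto RAW-Dual macrophages (50,000 cells/well, DMEM, 384-well plates), a PRR agonist followed 1 h later, and cells stayed at 37 °C, 5% CO2. Twenty hours on, supernatant was assayed for IRF (QuantiLuc luminescence) and NF-κB (QuantiBlue, 620 nm absorbance), and wells under 70% of agonist-control IncuCyte confluency in both mask sets were marked cytotoxic.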
# RAW-Dual [2] = experiment: NF-kB SEAP reporter activity, fold change vs agonist alone; higher = enhanced NF-kB activity; details: library stock concentration (final ~1000-fold dilution): 10 mM
# Summary of the method: as §1
# RAW-Dual [3] = experiment: NF-kB SEAP reporter activity, fold change vs agonist alone; cytotoxicity flag (confluency mask): cytotoxic (confluency <70% of control); higher = enhanced NF-kB activity
# Summary of the method: as §1
# [4] = agonist: ODN 1826 (TLR9) 0.5 ug/mL
# [5] = agonist: Pam2CSK4 (TLR2/6) 0.1 ug/mL
# [6] = agonist: Pam3CSK4 (TLR2/1) 0.1 ug/mL
# [7] = cytotoxicity flag (confluency mask): cytotoxic (confluency <70% of control), agonist: Imiquimod (TLR7) […]
# [8] = cytotoxicity flag (confluency mask): cytotoxic (confluency <70% of control), agonist: MPLA (TLR4) […]
# [9] = cytotoxicity flag (confluency mask): not cytotoxic, agonist: Imiquimod (TLR7) […]
# [10] = cytotoxicity flag (confluency mask): not cytotoxic, agonist: MPLA (TLR4) […]
smiles,measurement,setting,value
CCC1C(=O)N(C)c2cnc(Nc3ccc(C(=O)NC4CCC(N5CCN(CC6CC6)CC5)CC4)cc3OC)nc2N1C(C)C (configuration not stated) (library stock concentration (final ~1000-fold dilution): 10 mM),NF-kB SEAP reporter activity,RAW-Dual [1]; agonist: LPS (TLR4) 0.1 ug/mL,5.71
same,NF-kB SEAP reporter activity,RAW-Dual [1]; [4],0.977
same,NF-kB SEAP reporter activity,RAW-Dual [1]; [5],1.95
same,NF-kB SEAP reporter activity,RAW-Dual [1]; [6],0.886
COc1cc(C(=O)NC2CCN(C)CC2)ccc1Nc1ncc2c(n1)N(C1CCCC1)CC(F)(F)C(=O)N2C,NF-kB SEAP reporter activity,RAW-Dual [2]; [7],1.71
same,NF-kB SEAP reporter activity,RAW-Dual [2]; [8],2.85
COc1cc(OC2CCN(C)CC2)ccc1Nc1ncc2c(n1)n(C1CCCC1)c(=O)n2C,NF-kB SEAP reporter activity,RAW-Dual [2]; [9],1.11
same,NF-kB SEAP reporter activity,RAW-Dual [2]; [10],0.875
C=CC(=O)Nc1cccc(Nc2nc(Nc3ccc(NC4CN(CCF)C4)cc3OC)ncc2C(F)(F)F)c1 (library stock concentration (final ~1000-fold dilution): 10 mM),NF-kB SEAP reporter activity,RAW-Dual [1]; agonist: LPS (TLR4) 0.1 ug/mL,0.561
same,NF-kB SEAP reporter activity,RAW-Dual [1]; [4],0.536
same,NF-kB SEAP reporter activity,RAW-Dual [1]; [5],0.359
same,NF-kB SEAP reporter activity,RAW-Dual [1]; [6],0.725
CCC1C(=O)N(C)c2cnc(Nc3ccc(C(=O)NC4CCN(C)CC4)cc3OC)nc2N1C1CCCC1 (configuration not stated),NF-kB SEAP reporter activity,RAW-Dual [2]; [7],2.21
same,NF-kB SEAP reporter activity,RAW-Dual [2]; [8],0.949
Cl.Cl.OCCN1CCN(CC/C=C2/c3ccccc3Sc3ccc(C(F)(F)F)cc32)CC1 (library stock concentration (final ~1000-fold dilution): 10 mM),NF-kB SEAP reporter activity,RAW-Dual [3]; agonist: LPS (TLR4) 0.1 ug/mL,0.443
same,NF-kB SEAP reporter activity,RAW-Dual [3]; [4],0.412
same,NF-kB SEAP reporter activity,RAW-Dual [3]; [5],0.431
same,NF-kB SEAP reporter activity,RAW-Dual [3]; [6],0.63
Cl.Cl.OCCN1CCN(CC/C=C2/c3ccccc3Sc3ccc(C(F)(F)F)cc32)CC1,NF-kB SEAP reporter activity,RAW-Dual [2]; [7],1.58
same,NF-kB SEAP reporter activity,RAW-Dual [2]; [8],0.876
CC(=O)OC12COC1CC(O)C1(C)C(=O)C(O)C3=C(C)C(OC(=O)C(O)C(NC(=O)OC(C)(C)C)c4ccccc4)CC(O)(C(OC(=O)c4ccccc4)C21)C3(C)C (configuration not stated),NF-kB SEAP reporter activity,RAW-Dual [2]; [9],1.14
same,NF-kB SEAP reporter activity,RAW-Dual [2]; [10],1.24
CC(=O)OC12COC1CC(O)C1(C)C(=O)C(O)C3=C(C)C(OC(=O)C(O)C(NC(=O)OC(C)(C)C)c4ccccc4)CC(O)(C(OC(=O)c4ccccc4)C21)C3(C)C (configuration not stated) (library stock concentration (final ~1000-fold dilution): 10 mM),NF-kB SEAP reporter activity,RAW-Dual [1]; agonist: LPS (TLR4) 0.1 ug/mL,1.2
same,NF-kB SEAP reporter activity,RAW-Dual [1]; [4],0.995
same,NF-kB SEAP reporter activity,RAW-Dual [1]; [5],1.02
same,NF-kB SEAP reporter activity,RAW-Dual [1]; [6],0.841
CC(C(O)c1ccc(O)cc1)N1CCC(Cc2ccccc2)CC1.CC(C(O)c1ccc(O)cc1)N1CCC(Cc2ccccc2)CC1.O=C(O)C(O)C(O)C(=O)O (configuration not stated),NF-kB SEAP reporter activity,RAW-Dual [2]; [9],1.14
same,NF-kB SEAP reporter activity,RAW-Dual [2]; [10],0.926
CC(C(O)c1ccc(O)cc1)N1CCC(Cc2ccccc2)CC1.CC(C(O)c1ccc(O)cc1)N1CCC(Cc2ccccc2)CC1.O=C(O)C(O)C(O)C(=O)O (configuration not stated) (library stock concentration (final ~1000-fold dilution): 10 mM),NF-kB SEAP reporter activity,RAW-Dual [1]; agonist: LPS (TLR4) 0.1 ug/mL,1.19
same,NF-kB SEAP reporter activity,RAW-Dual [1]; [4],0.64
same,NF-kB SEAP reporter activity,RAW-Dual [1]; [5],1.04
same,NF-kB SEAP reporter activity,RAW-Dual [1]; [6],0.922
Cn1c(=O)cc(N2CCCC(N)C2)n(Cc2ccccc2C#N)c1=O (configuration not stated),NF-kB SEAP reporter activity,RAW-Dual [2]; [9],1.08
Cn1c(=O)cc(N2CCCC(N)C2)n(Cc2ccccc2C#N)c1=O (configuration not stated) (library stock concentration (final ~1000-fold dilution): 10 mM),NF-kB SEAP reporter activity,RAW-Dual [1]; agonist: LPS (TLR4) 0.1 ug/mL,1.04 and 1.31
same,NF-kB SEAP reporter activity,RAW-Dual [1]; [4],0.953 and 1.01
same,NF-kB SEAP reporter activity,RAW-Dual [1]; [5],1.16 and 1.1
same,NF-kB SEAP reporter activity,RAW-Dual [1]; [6],0.92 and 1.24
